Wee1 stabilizer: blocks degradation of human Wee1 kinase. 220,000 tested, 1.2% active. P30291. reporter increase, % at 5 µM. HeLa Luc-Wee1K328M stability, luciferase luminescence; 100% = proteasome inhibitor MG132 effect;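 active = activation above the mean of all tested compounds plus 3 SD, set per screening run, cut at about 8.8% in these data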;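 also: cells exposed to compound for 20 h before luminescence read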
Target sequence (P30291 whole entry K328M): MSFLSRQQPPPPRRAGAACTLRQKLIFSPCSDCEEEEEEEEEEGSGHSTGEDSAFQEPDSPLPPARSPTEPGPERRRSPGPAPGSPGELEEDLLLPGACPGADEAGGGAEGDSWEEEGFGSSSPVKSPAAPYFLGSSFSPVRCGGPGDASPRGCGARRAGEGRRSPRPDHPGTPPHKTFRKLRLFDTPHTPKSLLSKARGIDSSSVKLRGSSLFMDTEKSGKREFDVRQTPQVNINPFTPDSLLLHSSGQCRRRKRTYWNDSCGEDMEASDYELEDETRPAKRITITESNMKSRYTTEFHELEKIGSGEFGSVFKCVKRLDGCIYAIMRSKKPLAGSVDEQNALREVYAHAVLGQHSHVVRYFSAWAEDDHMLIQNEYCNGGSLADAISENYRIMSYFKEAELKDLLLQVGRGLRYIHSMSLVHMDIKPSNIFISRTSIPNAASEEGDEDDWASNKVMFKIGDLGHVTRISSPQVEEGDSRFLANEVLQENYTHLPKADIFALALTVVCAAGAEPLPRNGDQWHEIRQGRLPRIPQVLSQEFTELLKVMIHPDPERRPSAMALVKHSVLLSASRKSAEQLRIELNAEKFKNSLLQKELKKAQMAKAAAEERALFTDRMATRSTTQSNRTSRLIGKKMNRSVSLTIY
ssDAF12 agonist: activators of S. stercoralis DAF-12 nuclear receptor; AID 652126; 370,000 tested, 1% active; activation, % at 6.8 µM; HEK293 ssDAF-12/GRIP1 lit1-tk-luc reporter, luminescence; % of 3 µM dafachronic acid response;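 active = activation above the mean over all tested compounds plus 3 SD, cut at about 0.9% in these data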
hcDAF-12 act: activates DAF-12 receptor from parasite H. contortus | 370,000 tested, 1.4% active | HEK293 hcDAF-12 lit1-tk-luc reporter, luminescence; 0% DMSO, 100% Δ7-dafachronic acid | activation, % at 6.8 µM | AID 652067;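 active = activation above the mean of all tested compounds plus 3 SD, cut at about 5.5% in these data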
DAX1 inh-1: inhibitors of DAX1 repression of SF-1 activated StAR promoter. HEK293T StAR-luciferase reporter, SF-1/DAX-1 repression relief. inhibition, % at 6.8 µM. 370,000 tested, 1.1% active. AID 652010;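 active = inhibition above the mean over all tested compounds plus 3 SD, cut at about 3.6% in these data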;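 also: higher inhibition means more luminescence from relief of DAX-1 repression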
DAX1 inh-2: NR0B1 (DAX1) inhibition | P51843 | HEK293 Gal4-DAX1 luciferase reporter, luminescence | inhibition, % at 6.75 µM | 340,000 tested, 0.99% active | AID 504766;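 active = inhibition above the mean over all tested compounds plus 3 SD, cut at about 4.2% in these data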;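 also: inhibition shows as a rise in luminescence from relieved DAX1 repression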
hgDAF12 agonist: agonists of H. glycines DAF-12 nuclear receptor. HEK293 GAL4-hgDAF12 UAS-luciferase reporter, agonist luminescence; normalized to butyrate control. activation, % at 6.8 µM. 370,000 tested, 1.8% active. AID 687014;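 active = activation above a cutoff set at the mean of all screened compounds plus 3 SD, cut at about 10% in these data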
LXR ag: activates human LXR-beta, counter-screen for hcDAF-12 agonists; shares compounds with hcDAF-12 act; HEK293 Gal4-LXR tk-luc reporter, luminescence, 24 h; normalized: DMSO 0%, positive control 100%; activation, % at 6.8 µM; 3,400 tested, under 10 active;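 active = mean percent activation of the reporter above a cutoff set as the average over tested compounds plus their standard deviation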
hcDAF12 ag: hcDAF-12 agonism, confirmation assay; shares compounds with hcDAF-12 act; HEK293 hcDAF-12 lit1-tk-luc reporter, luminescence; % of Δ7-dafachronic acid response; AID 743032; activation, % at 6.8 µM; 3,400 tested, 61% active;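 active = mean activation across triplicate tests above the threshold derived from the earlier primary screen, cut at about 5.5% in these data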
hgDAF12 ag: confirmation of H. glycines DAF-12 agonists. shares compounds with hgDAF12 agonist. HEK293 GAL4-hgDAF12 luciferase reporter, agonist mode; percent of butyrate response. activation, % at 6.8 µM. 3,300 tested, 80% active;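 active = mean activation over triplicate wells above the hit cutoff derived from the earlier primary screen, cut at about 11% in these data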
LXRb DAF12 ctr: activates human LXR-beta, counter-screen for DAF-12 agonists; shares compounds with hgDAF12 agonist; HEK293 Gal4-LXR luciferase reporter, 24 h; activation, % at 6.8 µM; 3,300 tested, under 10 active; AID 743051;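 active = mean activation of the triplicate above a set limit carried over from the primary screen, none filed active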
Hits are given with their value; – = inactive; · = not tested or not shown. Shown are actives, neighbours in structure and some others; about 4.6% of the full set was active somewhere.

SMILES	Wee1 stabilizer	ssDAF12 agonist	hcDAF-12 act	DAX1 inh-1	DAX1 inh-2	hgDAF12 agonist	LXR ag	hcDAF12 ag	hgDAF12 ag	LXRb DAF12 ctr
Cc1cccc(C)c1C(O)c1ncc(-c2cccc3ccccc23)[nH]1 (centres undefined)	·	–	–	–	·	–	·	·	·	·
COc1ccccc1NC(=O)OCCN1CCCC12CCC(c1ccccc1)CC2 (centres undefined)	·	–	–	·	·	–	·	·	·	·
CCC(C)C(CO)NCCCn1cnc2c(OCc3ccccc3)ncnc21 (centres undefined)	·	–	–	–	–	–	·	·	·	·
Cc1ccccc1-c1cc(-c2ccccc2O)n[nH]1	–	1.4	10.7	–	5.6	16.1	–	8.1	18.3	–
CCNC(=O)C1(C)CCCN(C(=O)c2cc(C)n(C(C)(C)C)n2)C1 (centres undefined)	·	–	–	–	·	–	·	·	·	·
O=C1C2C3C=CC(C3=C3CCCCC3)C2C(=O)N1c1ccccc1 (centres undefined)	–	–	–	–	–	–	·	·	·	·
O=c1[nH][nH]c2c1[C@@H](c1ccc(F)cc1)O[C@H](CCOCc1ccccc1)C2	·	–	–	–	·	–	·	·	·	·
CO/N=C/NC(=O)N1OC[C@@H]2COc3ccc4ccccc4c3[C@@H]21	–	–	–	–	–	–	·	·	·	·
CC(=O)c1ccc(NCC2COc3ccccc3O2)c([N+](=O)[O-])c1 (centres undefined)	–	1.4	11	–	–	23	–	9.0	15	–
Oc1[nH]c2ccccc2c1C=Nc1ccccc1	–	1.6	8.3	–	13	21	–	8.9	24	–
O=C(CSc1nnc(-c2cccs2)o1)Nc1cccc2ccccc12	·	–	–	–	·	–	·	·	·	·
O=C1CN(C(=O)CSc2ccccn2)c2ccccc2N1	·	–	–	–	–	–	·	·	·	·
Cc1c(C(=O)NCc2ccccn2)oc2ccccc12	–	–	–	–	–	–	·	·	·	·
Clc1cccc(/C=N/Nc2ncnc3ccccc23)c1	–	1.8	11	–	–	13	–	7.1	18	–
Cc1nnc(NC(=O)CSc2ccc(-c3ccc(Cl)cc3)nn2)s1	–	–	–	–	–	–	·	·	·	·
Oc1ccc(F)cc1-c1cc(-c2ccc3c(c2)OCCO3)n[nH]1	9.5	1.3	8.1	–	4.4	15	–	–	20	–
Nc1c(C(=O)NCC(O)c2ccccc2)cnn1-c1ccccc1 (centres undefined)	·	–	6.6	–	·	18.1	–	6.2	14.3	–
CC(C)(C)OC(=O)C[C@@H]1C/C=C\C[C@@H](CC(=O)N(CCO)Cc2ccccc2)C(=O)N[C@@H](c2ccccc2)COC1=O	·	–	–	–	–	–	·	·	·	·
CCc1nnc(NC(=O)c2ccc3ccccc3n2)s1	–	2.6	13	3.9	–	14	–	15	18	–
CCn1c(/C=N/Nc2ccc(C(=O)O)cc2)nc2ccccc21	–	–	–	–	–	–	·	·	·	·
Cc1ccnc(N/C=C/C(=O)c2ccc(Br)cc2)c1	·	–	9.0	–	–	18.4	–	7.2	20.8	–
O=C(Nc1ccc2c(c1)OCO2)c1ccc2c(c1)OCO2	–	2.1	7.3	–	–	14.0	–	9.3	15.2	–
O=c1c(NCCc2ccc(Cl)cc2)c(-c2ccccc2)c1=O	·	–	–	–	–	–	·	·	·	·
O=C(COC(=O)c1cncc(Br)c1)Nc1ccc2c(c1)OCO2	–	–	7.0	–	–	–	–	–	·	·
Cn1cccc1CC(=O)NN=Cc1cccc(F)c1	·	–	–	–	·	–	·	·	·	·
SMILES	Wee1 stabilizer	ssDAF12 agonist	hcDAF-12 act	DAX1 inh-1	DAX1 inh-2	hgDAF12 agonist	LXR ag	hcDAF12 ag	hgDAF12 ag	LXRb DAF12 ctr
CC(=O)Nc1cc2nn(-c3ccccc3)nc2cc1C	·	1.4	7.0	–	–	18	–	–	19	–
CC(C)(C)c1ccc2c(c1)C(=O)c1ccccc1C2=O	–	–	10.8	4.4	–	20.3	–	–	13.4	–
Cn1c(NCc2c[nH]c3ccccc23)nc2ccccc21	–	1.7	16	–	–	16	–	15	25	–
O=C(Nc1ccc2cn[nH]c2c1)c1ccccc1F	–	–	7.8	3.9	–	14	–	–	16	–
CC1CCC(NC(=O)C(NS(=O)(=O)c2ccc(Br)cc2)C(C)C)CC1 (centres undefined)	·	–	–	–	–	–	·	·	·	·
Cc1nnc(NC(=O)C2=COCCO2)s1	·	–	–	–	–	–	·	·	·	·
CCCC(=O)Nc1c(-c2ccccc2)[nH][nH]c1=O	·	–	–	–	·	–	·	·	·	·
Cc1cc2nc(-c3ccc(Cl)cc3)c(Cc3ccsc3)n2c(C)c1Br	·	0.9	6.8	–	·	–	–	–	·	·
COc1cccc(N=c2oc3ccccc3cc2-c2nc3ccccc3[nH]2)c1	–	2.6	15	–	–	16	–	6.7	19	–
Cc1ccc(N2C(=O)c3ccccc3NC2(C(=O)O)c2ccccc2)cc1Cl (centres undefined)	·	–	9.9	–	4.8	18.9	–	–	12.3	–
C/C(=N\NC(=O)c1ccccc1[N+](=O)[O-])c1ccc(Br)s1	–	–	–	–	–	–	·	·	·	·
CC[n+]1c(/C=C/c2ccc(OC)c(OC)c2)ccc2ccccc21	·	1.1	9.3	–	4.4	16.8	–	9.7	17.7	–
COC(=O)CSc1nc2cc(OC)ccc2cc1C#N	–	–	8.2	3.8	4.3	15	–	7.8	23	–
O=C(Nc1ccc(Cl)c(Cl)c1)c1ccc2c(c1)OCO2	·	3.0	9.7	–	–	18.9	–	7.2	21.6	–
Clc1ccc(/C=N/NC2=Nc3cccc4cccc2c34)cc1	–	–	6.7	–	–	–	–	10.1	·	·
CC(=O)NC(c1ccccc1)c1nc(-c2csc3ccccc23)cs1 (centres undefined)	·	–	–	–	·	–	·	·	·	·
C[C@H](NC(=O)OCc1ccccc1)P(=O)(O)O	·	–	–	–	·	–	·	·	·	·
Oc1ccc(/C=N/Nc2cccc(Cl)n2)c(O)c1	·	2.2	10	–	6.3	14	–	–	19	–
O=C(/C=C/c1ccccc1)c1c[nH]c2ccccc12	–	3.8	12	–	4.3	20	–	8.3	19	–
O=C(Nc1ccc2ccccc2c1)c1ccccc1F	·	1.6	14	–	–	19	–	9.3	23	–

Compound activity from PubChem BioAssay.
